The subject of test [1] is TRPC4 beta (transient receptor potential cation channel C4), mouse. The experiment in a line: activators of mouse TRPC4 channel, confirmation, cell-based, Fluo4 calcium, HEK293 TRPC4beta/mu-opioid, duplicates, 10 µM (AID 2426;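 active = fluorescence ratio normalized to control raised more than 50% in primary screen plus both repeat runs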). To be noted: Fluo4 calcium fluorescence, at 10 µM; active compounds read high.
The test system of test [2] is transient receptor potential cation channel C4 beta (TRPC4), mouse. The experiment in a line: activators of mouse TRPC4 channel, confirmation, cell-based, second round, Fluo4, HEK293 TRPC4beta/mu-opioid, 1 µM (AID 2461;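 active = primary screen active and over 50% activation in each of two duplicate runs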). As to conditions: Fluo4 calcium fluorescence, at 1 µM; active compounds read high.
The subject of test [3] is TRPC4 (transient receptor potential cation channel C4 beta), mouse. As to the kind of experiment: positive allosteric modulators of mouse TRPC4, confirmation, cell-based, second round, Fluo-4, HEK293 TRPC4beta/mu-opioid, 1 µM (AID 2554;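 active = primary screen hit whose fluorescence ratio, in both repeats, exceeds the weak agonist control mean by 3 SD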). As to conditions: DAMGO EC20, Fluo-4 calcium flux, at 1 µM; active compounds read high.
Test [4] relates to TRPC4 beta (transient receptor potential cation channel C4), mouse. As to the kind of experiment: positive allosteric modulators of mouse TRPC4, confirmation, cell-based, Fluo-4, HEK293 TRPC4beta/mu-opioid (AID 2555;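 active = primary screen hit whose calcium fluorescence ratio, in both repeats, exceeds the weak agonist control mean by 3 SD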). To be noted: DAMGO EC20, Fluo-4 calcium flux, at 10 µM; active compounds read high.
Test [5] deals with Short transient receptor potential channel 4 (Mus musculus) (UniProt Q9QUQ5). The experiment in a line: inhibitors of mouse TRPC4 channel, confirmation, cell-based, Fluo4, HEK293 TRPC4beta/mu-opioid (AID 2636;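 active = calcium signal cut by more than 3 SD below the full-agonist control yet still positive, in both repeats and the earlier primary screen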). To be noted: DAMGO, Fluo4 calcium flux, at 10 µM; active compounds read high.
Test [6] shares this target. As to the kind of experiment: inhibitors of mouse TRPC4 channel, confirmation, cell-based, second round, Fluo4, HEK293 TRPC4beta/mu-opioid, 1 µM (AID 2637). To be noted: Fluo4 calcium flux, DAMGO, at 1 µM; active compounds read high.
The target is the same in test [7]. The experiment in a line: mouse TRPC4 channel activators, dose response, cell-based, HEK293 TRPC4/mu-opioid, Fluo-4 calcium (AID 434937;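 active = primary screen activator hit with a dose response curve and TRPC4 channel activation at any tested dose; inactive = no activation, no dose response, or not a primary hit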).
Test [8] has the same target. As to the kind of experiment: TRPC4 positive allosteric modulators, dose response, cell-based, HEK293 TRPC4/mu-opioid, Fluo-4 calcium, EC20 DAMGO (AID 434941;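 active = earlier screen potentiator hit that boosts the TRPC4 ion channel at some dose, with a dose response; inactive = no potentiation, no dose response, or not a prior hit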;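 also: calcium entry triggered by an EC20 dose of DAMGO at the co-expressed mu-opioid receptor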).
The target is the same in test [9]. The experiment in a line: mouse TRPC4 channel inhibitors, dose response, cell-based, HEK293 TRPC4/mu-opioid, Fluo-4 calcium (AID 434942;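 active = primary screen inhibitor hit that blocks the TRPC4 channel at some tested dose, yielding a dose curve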).
In test [10] the target is Short transient receptor potential channel 6 (Mus musculus) (UniProt Q61143). As to the kind of experiment: inhibition of mouse TRPC6 channel, confirmation, selectivity assay for TRPC4 inhibitor project, cell-based, HEK293, membrane potential dye, duplicate (AID 434948;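 active = active in primary screen and both duplicates, each dropping signal beyond three positive-control SD with fluorescence still positive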). To be noted: HEK293 TRPC6, membrane potential dye fluorescence, at 10 µM, stimulated with maximal-effect acetylcholine; active compounds read high.

Test [11] shares this target. As to the kind of experiment: activation of mouse TRPC6 channel, confirmation, selectivity assay for TRPC4 activator project, cell-based, HEK293, membrane potential dye, duplicate (AID 434950;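 active = membrane potential signal rise above negative control mean plus 3 SD in both duplicates, also active in the earlier TRPC4 screen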;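 as to activation: 0% = buffer only wells and 100% = acetylcholine maximal-effect wells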). To be noted: HEK293 TRPC6, membrane potential fluorescence, at 10 µM; active compounds read high.
The target is the same in test [12]. The experiment in a line: TRPC6 potentiation by TRPC4 potentiator hits, confirmation, selectivity assay for TRPC4 potentiator project, HEK293 cells, membrane potential dye, duplicate (AID 434952;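 active = compound raising the membrane signal above positive-control mean plus 3 SD in both repeats, and a primary screen hit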). To be noted: HEK293 TRPC6, membrane potential dye fluorescence, at 10 µM, maximal acetylcholine added after compound; active compounds read high.
Test [13] has as its target Short transient receptor potential channel 4 (Mus musculus) (UniProt Q9QUQ5). As to the kind of experiment: calcium flux activators in TRPC4/5HT1a cells, counter-screen for TRPC4 activator project, cell-based, second counter screen, HEK293 TRPC4/5HT1a, Fluo-4 (AID 434977;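 active = calcium signal rise above buffer-control mean plus 5 SD in both duplicates, and also a hit in the primary screen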). To be noted: Fluo-4 calcium flux, at 10 µM; active compounds read high.
The nature of test [14]: calcium flux inhibitors in TRPC4/5HT1a cells, confirmation, counter-screen for TRPC4 inhibitor project, cell-based, second counter screen, HEK293 TRPC4/5HT1a, Fluo-4 (AID 434978;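 active = primary screen active whose calcium signal fell more than 3 SD beyond the full-serotonin control mean in both duplicate plates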;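 as to outcome: serotonin given first at submaximal then at maximal dose after compound preincubation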). To be noted: Fluo-4 calcium flux, at 10 µM, serotonin added to trigger calcium flux; active compounds read high.
Test [15] deals with TRPC4 (mouse), co-expressed with 5HT1a in HEK293. As to the kind of experiment: calcium flux potentiators in TRPC4/5HT1a cells, confirmation, counter-screen for TRPC4 potentiator project, cell-based, second counter screen, HEK293 TRPC4/5HT1a, Fluo-4 (AID 434979;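 active = signal rise over 3 SD above mean of control wells given weak agonist, in both repeats and first screen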). As to conditions: Fluo-4 calcium flux, at 10 µM, serotonin added at its EC20 dose; active compounds read high.
Test [16] can be described thus: calcium flux activation in mu-opioid HEK293 cells, confirmation, counter-screen for TRPC4 activator project, cell-based, HEK293 mu-opioid receptor line (AID 449723;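 active = hit in primary screen, with calcium signal over 5 SD above buffer well mean in both duplicates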;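 also: counter screen cells carry the mu-opioid receptor alone and lack TRPC4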). To be noted: Fluo-4 calcium fluorescence, at 10 µM; active compounds read high.
A short description of test [17]: calcium flux enhancement in mu-opioid HEK293 cells, confirmation, counter-screen for TRPC4 allosteric potentiator project, cell-based, HEK293 mu-opioid receptor line (AID 449724;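 active = calcium signal rise more than 3 SD above the low-dose agonist control mean, in both duplicate plates and the primary screen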;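 also: HEK293 cells carrying mu-opioid receptor only with no TRPC4 channel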). To be noted: Fluo-4 calcium flux, at 10 µM, compound added before EC20 DAMGO stimulus; active compounds read high.

Molecules are shown by their SMILES. For some assays here: Entries with a potency or affinity are not part of this list. The source made the active and inactive calls.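 The calls were made as follows, unless noted: active = calcium signal ratio cut to more than 3 SD under the fully stimulated control mean yet still positive, in both repeats and the primary screen; inactive = the rest.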

Sequence of Short transient receptor potential channel 4 (Mus musculus) (Q9QUQ5 whole entry, looked up): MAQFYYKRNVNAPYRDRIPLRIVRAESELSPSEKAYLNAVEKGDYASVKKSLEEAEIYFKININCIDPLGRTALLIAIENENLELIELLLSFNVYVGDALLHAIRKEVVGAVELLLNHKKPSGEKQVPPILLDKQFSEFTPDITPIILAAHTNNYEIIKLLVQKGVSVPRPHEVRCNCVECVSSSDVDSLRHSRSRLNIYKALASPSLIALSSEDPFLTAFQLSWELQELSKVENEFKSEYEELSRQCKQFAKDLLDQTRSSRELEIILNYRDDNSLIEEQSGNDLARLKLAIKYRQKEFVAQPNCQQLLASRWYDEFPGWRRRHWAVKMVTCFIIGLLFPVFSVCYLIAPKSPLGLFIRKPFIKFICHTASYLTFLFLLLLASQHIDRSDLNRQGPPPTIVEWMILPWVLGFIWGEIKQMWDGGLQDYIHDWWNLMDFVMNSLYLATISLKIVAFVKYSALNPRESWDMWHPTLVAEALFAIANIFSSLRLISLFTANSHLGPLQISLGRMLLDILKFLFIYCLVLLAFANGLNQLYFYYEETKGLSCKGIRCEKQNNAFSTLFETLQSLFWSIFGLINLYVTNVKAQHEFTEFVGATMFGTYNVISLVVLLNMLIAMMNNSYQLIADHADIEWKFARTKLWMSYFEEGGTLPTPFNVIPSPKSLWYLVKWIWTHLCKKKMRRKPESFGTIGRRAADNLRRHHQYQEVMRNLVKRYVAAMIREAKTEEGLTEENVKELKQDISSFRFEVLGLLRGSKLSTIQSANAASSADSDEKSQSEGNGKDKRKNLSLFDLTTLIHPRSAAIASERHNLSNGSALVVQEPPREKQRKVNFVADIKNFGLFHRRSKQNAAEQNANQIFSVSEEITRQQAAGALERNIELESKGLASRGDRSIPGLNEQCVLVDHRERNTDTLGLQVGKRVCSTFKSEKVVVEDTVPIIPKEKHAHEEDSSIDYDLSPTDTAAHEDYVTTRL
Sequence of Short transient receptor potential channel 6 (Mus musculus) (Q61143 whole entry, looked up): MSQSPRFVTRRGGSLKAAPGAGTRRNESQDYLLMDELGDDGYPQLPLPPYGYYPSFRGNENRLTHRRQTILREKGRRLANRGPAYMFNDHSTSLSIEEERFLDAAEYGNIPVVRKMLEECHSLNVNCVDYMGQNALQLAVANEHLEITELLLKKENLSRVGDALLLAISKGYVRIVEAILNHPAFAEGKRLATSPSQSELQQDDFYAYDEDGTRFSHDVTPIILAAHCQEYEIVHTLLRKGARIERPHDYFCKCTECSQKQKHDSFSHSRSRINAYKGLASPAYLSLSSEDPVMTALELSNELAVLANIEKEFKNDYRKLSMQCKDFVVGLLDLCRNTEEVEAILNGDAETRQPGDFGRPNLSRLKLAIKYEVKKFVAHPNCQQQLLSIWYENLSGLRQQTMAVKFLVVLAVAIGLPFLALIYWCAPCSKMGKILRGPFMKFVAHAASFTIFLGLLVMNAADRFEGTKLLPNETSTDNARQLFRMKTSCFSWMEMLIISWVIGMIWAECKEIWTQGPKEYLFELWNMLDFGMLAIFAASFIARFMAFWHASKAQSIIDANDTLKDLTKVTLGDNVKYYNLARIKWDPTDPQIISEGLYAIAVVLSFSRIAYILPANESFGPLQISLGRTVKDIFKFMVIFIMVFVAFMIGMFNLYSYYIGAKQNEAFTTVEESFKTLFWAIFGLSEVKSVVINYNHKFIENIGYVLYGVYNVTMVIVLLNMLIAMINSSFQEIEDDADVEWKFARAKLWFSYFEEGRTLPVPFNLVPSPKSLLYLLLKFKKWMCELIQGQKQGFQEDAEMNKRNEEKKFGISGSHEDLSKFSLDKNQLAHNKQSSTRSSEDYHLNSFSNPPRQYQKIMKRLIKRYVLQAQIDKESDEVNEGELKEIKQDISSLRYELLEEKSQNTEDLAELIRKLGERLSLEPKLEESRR

Regarding `O=c1c2ccccc2nc(COc2ccccc2)n1/N=C/c1cc([N+](=O)[O-])ccc1O`, the outcome in test [1], in [2], in test [5], in [6], in test [7] and in [8] was inactive. Further, the result in test [9], in test [10], in test [11], in test [12], in [13] and in test [14] was inactive. In addition, the outcome in [16] and in test [17] was inactive. Besides, the potentiation in test [3] was 11% (active); in test [4], 23% (active); in test [15], 10.5% (active).

With `CCNc1nc(NC(C)(C)C)nc(N2CCCC2)n1`, the result in test [1], in [2], in test [3], in test [4], in test [6] and in test [7] was inactive. Besides, the outcome in [8], in test [9], in test [10], in test [11], in test [12] and in [13] was inactive. Besides, the result in test [15], in test [16] and in test [17] was inactive. Moreover, the inhibition in test [5] was 77% (active); in test [14] it was 41.2% (active).

As for `CC1CCN(CC(O)COCCC23CC4CC(CC(C4)C2)C3)CC1` (configuration not stated), the outcome in test [1], in test [2], in [3], in test [4], in test [5] and in [6] was inactive. For the same molecule, the outcome in test [7], in [8], in test [9], in test [10], in [11] and in [12] was inactive. In addition, the outcome in test [13], in test [14], in [15], in test [16] and in [17] was inactive.

Turning to `Cc1ccc(C)c(N2CCN(CCCNC(=O)CCn3c(=O)c4cccn4c4cccnc43)CC2)c1`, the outcome in [1], in test [2], in test [3], in test [4], in test [5] and in test [6] was inactive. For the same molecule, the result in [7], in test [8], in [9], in test [10], in [11] and in test [12] was inactive. Besides, the result in [13], in test [14], in [15], in test [16] and in test [17] was inactive.

On to `COc1ccc(CC2(CO)CCN(C/C=C/c3ccccc3OC)CC2)cc1`, for which the outcome in test [1], in [2], in test [3], in test [4], in [6] and in test [7] was inactive. Further, the outcome in test [8], in test [9], in [10], in test [11], in test [12] and in test [13] was inactive. In addition, the outcome in [15], in test [16] and in test [17] was inactive. Besides, the inhibition in test [5] is 79% (active); in [14], 33.5% (active).

Take `CCCCNC(=O)/C(C#N)=C/c1ccc(F)cc1F`: the result in test [1], in test [2], in [3], in test [5], in test [6] and in test [7] was inactive. Further, the outcome in test [8], in [9], in test [10], in test [11], in [12] and in [13] was inactive. Further, the result in [14], in test [15], in test [16] and in test [17] was inactive. For the same molecule, in test [4], the potentiation was 9% (active).

In the case of `CC(C)Oc1ccc(CCC(=O)NNC(=S)NCc2ccccc2)cc1`, the outcome in [1], in test [2], in test [3], in [4], in test [5] and in test [6] was inactive. Also, the result in test [7], in test [8], in test [9], in test [10], in test [12] and in test [13] was inactive. Also, the result in test [14], in [15], in test [16] and in [17] was inactive. In addition, the activation in [11] is 37.5% (active).

Regarding `OCCN(CCO)c1ncnc2c1sc1nc(N3CCOCC3)c3c(c12)CCCC3`, the result in [1], in test [2], in test [3], in test [5], in test [6] and in test [7] was inactive. The outcome in test [8], in [9], in [10], in test [11], in test [12] and in test [13] was inactive. Also, the result in [14], in test [16] and in test [17] was inactive. For the same molecule, the potentiation is 10% (active) in [4] and 27.8% (active) in test [15].

On to `CCOc1cc(O)c(-c2[nH]ncc2-c2nc(C)cs2)cc1CC`, for which the result in [1], in [2], in [3], in test [5], in test [6] and in test [7] was inactive. The outcome in [8], in test [9], in [10], in test [11], in test [12] and in test [13] was inactive. Moreover, the result in [14], in test [16] and in test [17] was inactive. Further, the results for the potentiation in test [4] and in test [15] were 21% (active) and 20% (active), respectively.

For the molecule `COc1ccc(N=C2SCC(=O)N2Cc2ccccc2)cc1`, the outcome in test [1], in test [2], in test [3], in test [4], in [5] and in [6] was inactive. The outcome in test [7], in [8], in test [9], in [10], in test [11] and in test [12] was inactive. Moreover, the result in test [13], in test [14], in test [15], in test [16] and in test [17] was inactive.

With `Cc1cc(C(C)(C)C)cc(S(=O)(=O)Nc2cccc(C(=O)O)c2)c1C`, the result in [1], in test [2], in test [3], in test [5], in [6] and in test [7] was inactive. The result in test [8], in test [9], in test [10], in test [11], in test [12] and in [13] was inactive. In addition, the outcome in [14], in test [16] and in test [17] was inactive. For the same molecule, the potentiation in test [4] was 9% (active); in [15], 19% (active).

In the case of `CSc1ccccc1OC1CCN(Cc2ccccc2)CC1`, the result in test [1], in [2], in test [3], in test [4], in test [5] and in [6] was inactive. Also, the outcome in test [7], in test [8], in test [9], in test [10], in [11] and in test [12] was inactive. Besides, the result in [13], in [14], in test [15], in test [16] and in [17] was inactive.

Turning to `CC(=O)N1N=C(c2ccc(Br)cc2)OC1(C)CC(=O)Nc1ccccc1` (configuration not stated), the outcome in test [1], in test [2], in test [3], in test [4], in [5] and in test [6] was inactive. The outcome in test [7], in test [8], in [9], in [10], in test [11] and in [12] was inactive. The outcome in test [13], in [14], in test [16] and in [17] was inactive. Further, in [15], the potentiation was 13.4% (active).

In the case of `CCCn1c(=O)c(C(=O)NCC2CCCO2)c(O)c2ccccc21` (configuration not stated), the outcome in [1], in [2], in [5], in [6], in test [7] and in test [8] was inactive. Further, the result in test [9], in test [10], in test [11], in test [12], in test [13] and in [14] was inactive. Also, the result in test [16] and in test [17] was inactive. Moreover, the figures for the potentiation in test [3], in test [4] and in test [15] were 16% (active), 11% (active) and 7.45% (active), respectively.

As for `CC(=O)c1ccc(N2CCN(C(=O)CCS(=O)(=O)c3ccc4c(c3)NC(=O)CS4)CC2)cc1`, the outcome in test [1], in [2], in test [3], in [4], in [5] and in test [6] was inactive. Moreover, the result in test [7], in test [8], in test [9], in [10], in [11] and in test [12] was inactive. Also, the outcome in [13], in [14], in [16] and in test [17] was inactive. Moreover, the potentiation in test [15] was 20.9% (active).

Consider `CC(=O)c1ccc(N2CCN(C(=O)C3CCN(S(=O)(=O)c4ccc5c(c4)CC(C)N5C(=O)C4CC4)CC3)CC2)cc1` (configuration not stated), for which the outcome in test [1], in test [2], in [3], in [5], in test [6] and in test [7] was inactive. For the same molecule, the outcome in test [8], in [9], in test [10], in [11], in test [12] and in test [13] was inactive. For the same molecule, the outcome in test [14], in test [16] and in test [17] was inactive. Besides, the potentiation in test [4] was 9% (active); in [15] it was 14.8% (active).

The values are drawn from PubChem BioAssay.
